Hits are enriched below; roughly 2.9% of the tested compounds scored in any of these assays.
SNCA viab count: GF-AFC viability counterscreen for inhibitors of alpha-synuclein gene (SNCA) expression; HEK-293-SNCA-luc viability, GF-AFC fluorescence, 24 h; Potency, µM (top dose mostly 57.1 µM), without a hit: top-dose activity change, negative = cytotoxicity, actives largely listed as cytotoxic; hit rate 0.12% among 150,000;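 note: potency is the fitted concentration of half-maximal effect; 0% = DMSO-treated cells and -100% = medium-only wells without cells; nearly all actives have a fitted effect of over 30% in size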
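Cytotoxicity counterscreen: after 24 h compound treatment of genome-edited SNCA-luciferase HEK-293 cells, live-cell protease substrate GF-AFC read by fluorescence after 30 min; activity scaled between DMSO (0%) and medium-only (-100%), curves Hill-fitted.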
KDM5B inhibitor: Primary screen for KDM5B Histone Demethylases FDH-coupled qHTS | KDM5B demethylase, FDH-coupled NADH fluorescence (FDH is formaldehyde dehydrogenase) | Potency, µM (series often up to 57.7 µM), usual class: inhibitors | hit rate 2.6% among 220,000; note: potency is the fitted concentration of half-maximal effect; 0% is about no effect; nearly all actives have a fitted effect of over 70% in size
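Here, H3K4me3 peptide (12.5 µM in substrate mix) is demethylated by KDM5BΔAP, 200 nM final, after 10 min compound exposure. Formaldehyde product is coupled through FDH (0.25 U/mL in mix) to NADH fluorescence; 30-min ΔRFU feeds dose-response curves.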
IP6K1 inh: Primary qHTS assay for small molecule inhibitors of Inositol hexaphosphate kinase 1 (IP6K1); activity change, % (series mostly up to about 58 µM); Inositol hexakisphosphate kinase 1 (Homo sapiens), Q92551; hit rate 0.81% among 140,000; IP6K1 kinase, ADP-Glo luminescence, 2 h; stronger effect = lower value; AID 1645851, 2021; in the data active = activity change below about -25%; note: % is set by controls: 0 for no effect and ±100 for the full control effect
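ADP-Glo luminescence measures ADP made by human IP6K1 during a 2 h RT reaction with ATP/IP6 (mix at 1.3 mM/130 uM); top library doses 57.5 and 19.1 uM final.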
SNCA expr inh: Primary qHTS assay for inhibitors of alpha-synuclein gene (SNCA) expression; HEK-293 SNCA-luciferase knock-in, luminescence, 24 h; Potency, µM (doses to about 57.2 µM), without a hit: at the top dose activity change, negative = inhibition, usual class: inhibitors; hit rate 0.17% among 140,000;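 note: potency is the fitted concentration of half-maximal effect; plate controls were DMSO cells for no effect and cell-free wells for full effect; nearly all actives have a fitted effect of over 45% in size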
An asterisk follows results filed as active; i = inactive; ? = inconclusive; . = no result shown; [ ] = another dose, or the depositor's remark. Unless noted, calls come from the whole dose curve; as a rule, active = well fitted curve in the direction sought with a large enough effect; inconclusive = small, poorly fitted or top-dose-only effect, or another doubt; inactive = no such curve, though single readings can be large; an effect the other way counts as inactive or inconclusive.

SMILES	SNCA viab count	KDM5B inhibitor	IP6K1 inh	SNCA expr inh
COc1ccc(Nc2ccnc(N3CCC(NC(=O)c4ccccc4)CC3)n2)cc1	-9%	.	-3	2%
CCc1noc(-c2cccn3c(CNC(=O)C4CCC4)nnc23)n1	3%	25µM*	-2	1%
CNC(=O)c1cc2cc(-c3c(C)noc3C)nc(-c3cccnc3OC)c2o1	6%[87.6 µM]	35µM*	-2	29%[87.6 µM]
CCn1ccnc1CNc1ccc(-c2nc(-c3ccccc3C)no2)cn1	8%	28µM*	9	15%
O=C(NC1CCN(Cc2ccccc2)CC1)c1nn(CC2CC2)c2c1CNCC2	-8%	.	8	43%
CN(C)[C@@H]1[C@@H](NC(=O)CCc2nc3ccccc3[nH]c2=O)[C@H]2CCO[C@H]21	3%	28µM*	7	5%
O=C(Oc1cccc2cccnc12)c1ccccc1	31%[23.9 µM]	.	32	-3%[25.6 µM]
CN1CC(=O)N(c2ccccc2)Cc2c1ncnc2N1CCc2ccccc2C1	-8%	25µM*	-15	-15%
CN(C)C(=O)Cc1c[nH]c2ncc(-c3cnn(C)c3)cc12	-4%[87.6 µM]	40µM*	-15	11%[87.6 µM]
COCCNC(=O)c1ccc2c(c1)C1(CCN(CC3CC3)C1)CN2Cc1ccccc1 (centres undefined)	-3%[87.6 µM]	35µM*	12	-6%[87.6 µM]
CCN(CC)c1ccc(CNC(=O)c2ccc3c(c2)n(C)c(=O)c2ccnn23)cc1	-2%	?	15	17%
N#Cc1ccccc1CN1CCN(c2nccc(CCC(F)(F)F)n2)CC1	8%	i	11	-16%
O=C(Cn1nc2c(cc1=O)CCCCC2)N1CC=C(c2c[nH]c3ccccc23)CC1	-20%	18µM*	-1	41%
Cc1cc(F)ccc1-c1[nH]nc2ncc(-c3ccnn3C)nc12	3%[87.6 µM]	?	8	-24%[87.6 µM]
c1ccc(-c2noc(-c3cncnc3NCCc3cccs3)n2)cc1	6%	28µM*	-7	6%
COc1ccc(NC(=O)N2CCc3c(C(=O)NC(C)C)cccc32)cc1	-11%	i	-4	3.5µM*
Cc1cccc(NC(=O)N2CC(Oc3ccc(-c4nc(-c5ccccc5)no4)cc3)C2)c1	-11%	13µM*	-4	14%
Cc1cccc(-c2cccc(CN3CCC(N[S+](=O)([O-])c4cccc(C(F)(F)F)c4)CC3)c2)c1	-28%	.	5	?
CNC(=O)c1cnn2ncccc12	-1%[87.6 µM]	32µM*	-4	-9%[87.6 µM]
COc1ccc(-c2nc3c(C)cccc3cc2CN2CCC[C@H]2CO)cc1OC	?	25µM*	-7	-4%
O=C1c2cc(N3CCOCC3)nc(-c3ccc(F)cc3)c2CN1CC1CC1	-8%[87.6 µM]	40µM*	13	18%[87.6 µM]
O=C(Cc1cccc(F)c1)N1CCCC(Cc2nc(C3CCOCC3)no2)C1 (centres undefined)	-14%	28µM*	0	4%
Cc1noc(-c2cccs2)c1C(=O)NCCCCc1ccccc1	-1%	32µM*	-10	5%
O=C(c1ncccc1F)N1C[C@@H](COCC2CC2)[C@H](c2ccccn2)C1	-4%	i	6	7%
Cc1cc(C)cc(-c2ccc(CN3CCCC3C(=O)NCCc3ccc(F)cc3)cc2)c1 (centres undefined)	8%	.	-6	-13%
SMILES	SNCA viab count	KDM5B inhibitor	IP6K1 inh	SNCA expr inh
Cc1ccc(NC(=O)CCNc2cnc3cnccn23)cc1F	2%	22µM*	26	-29%
Cc1ccsc1CN1CCn2nnc(CCC(=O)NCc3ccccc3)c2C1	-19%	.	12	-16%
N#Cc1cccc(-c2cn3c(n2)N(C(=O)c2ccccn2)CCC3)c1	6%	18µM*	7	14%
CCNC(=O)Cc1c[nH]c2ncc(-c3cccnc3OC)cc12	8%[87.6 µM]	40µM*	-14	13%[87.6 µM]
O=C(/C=C/c1cccs1)c1cc2ccccc2o1	.	i	.	.
Cn1c(SCC(=O)NC2CCCCC2)nnc1-c1cccnc1	.	i	.	.
Cc1noc(C)c1-c1cc2cc(C(C)C)oc2c(-c2c(C)noc2C)n1	15%[87.6 µM]	i	2	33%[87.6 µM]
O=C1NC2(CCCN(Cc3ccsc3)C2)COc2ccccc21 (centres undefined)	5%[87.6 µM]	?	20	-11%[87.6 µM]
COc1ccccc1-c1cnc(NCc2ccccc2)c2c1CCO2	0%[87.6 µM]	35µM*	-22	127%[87.6 µM]
CCCn1nc(C(=O)N2CCN(Cc3ccccc3F)CC2)c2ccccc2c1=O	.	i	.	.
CCOCC1(C)COc2ccc(C(=O)N(C)Cc3ccccc3)cc2N1 (centres undefined)	?	i	11	?
Cc1ccc(NC(=O)c2cc3n(n2)CC(c2ccc(Cl)cc2)OC3)c(Cl)c1 (centres undefined)	7%	18µM*	26	36%
Cc1ccc(N2CCN(C(=O)CCc3ccnc(N4CCOCC4)c3)CC2)cc1	-4%	i	19	3%
COc1ccc(-c2cc3c(=O)n(CCNC(=O)c4cccc(N(C)C)c4)ccn3n2)cc1	?	35µM*	-13	46%
Cn1nnnc1C1CCCN(C(=O)c2ccccc2)C1 (centres undefined)	17%	i	-9	5%
COc1cccc(CCNC(=O)c2c(C)noc2-c2ccc(OC(F)(F)F)cc2)c1	?	i	7	16%
O=C(Cn1ccn2nc(-c3ccc(F)cc3)c(CO)c2c1=O)NCc1ccccc1Br	-4%	22µM*	0	-16%
CC(=O)N1Cc2ccccc2CC2(CCCN2CC2CCCC2)C1 (centres undefined)	-19%	?	-11	19%
Cc1cccc(N2C(=O)CSC23CCN(C(=O)C2CC2)CC3)c1	8%	25µM*	2	-22%
Cc1ccccc1-c1cnc2[nH]cc(CC(=O)NC3CC3)c2c1	-16%[87.6 µM]	28µM*	-17	-3%[87.6 µM]
Cn1ncc2c(C(=O)N3CCCC3)cc(-c3cccc(F)c3)nc21	.	.	11	.
COc1ccc(-c2ccc3c(n2)CN(Cc2ccccc2)C(=O)CO3)cc1F	-16%[87.6 µM]	20µM*	-7	7%[87.6 µM]
Cc1ccc(C(=O)NC2CC2)cc1NC(=O)c1ccc(C)c(S(=O)(=O)N2CCCCC2)c1	.	i	.	.
O=C(C1CCN(c2ccnc3ccnn23)CC1)N1CCCCC1	9%[87.6 µM]	.	-1	3%[87.6 µM]
CC(=O)N1Cc2ccccc2OC2(CCN(C(=O)c3ccnc(N)c3)CC2)C1	1%	79µM*	-6	?
CN(C)S(=O)(=O)N1CCc2c(nc3cc(-c4ccccc4)[nH]n3c2=O)C1	1%	22µM*	22	-4%
COc1cccc(-c2cc(C(=O)N3CCC(c4ccccc4)CC3)c3cnn(C)c3n2)c1	.	.	-8	.
